Compound activity as filed in PubChem BioAssay.
CHX counter = counter-screen hit for Shiga toxin inhibitors, cycloheximide. cell reporter, cycloheximide protein synthesis inhibition counterscreen. max response, %. hit rate 12% among 300,000; in the data active = max response mostly above about 13%, no sharp cut-off; inactive = mostly below about 14%; also: read at 38.3 µM for the half of the compounds with a filed dose; 0% is about no effect
Pf growth 48h = P. falciparum growth inhibition at 48 hours (one generation) | P. falciparum luciferase growth in erythrocytes, 48 h | Potency, µM (doses to about 28.7 µM), for the others: at the top dose activity change, negative = inhibition, actives largely listed as inhibitors | hit rate 5.9% among 310,000 | AID 504832; also: potency is read from the fitted curve at half-maximal effect; % is scaled to controls: 0 for no effect and ±100 for the full control effect
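Luciferase-expressing parasites in RBCs, 2% Hct / 0.1% parasitemia final; RPMI 1640 + 0.5% Albumax; 37 C, 5% CO2, one generation; luminescence read-out, lower signal = inhibition.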
Sm TGR block = blocks Schistosoma mansoni thioredoxin glutathione reductase. Q962Y6. purified TGR, DTNB reduction, TNB absorbance 405 nm. Potency, µM (series often up to 114 µM), inactives show top-dose activity change, negative = inhibition, usual class: inhibitors. hit rate 3% among 360,000; also: potency is read from the fitted curve at half-maximal effect; % is scaled to controls: 0 for no effect and ±100 for the full control effect; nearly all actives have a fitted effect of over 60% in size
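TGR 20 nM + NADPH 100 uM (dispensed conc.), cpd preinc 15 min RT; start with NADPH (500 uM addition) then DTNB (15 mM addition). Kinetic TNB absorbance, 405 nm filter. Four-parameter Hill fit across titration.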
Shiga toxin inh = Shiga toxin inhibition. hit rate 9.2% among 290,000. Vero cells, Shiga toxin protein synthesis inhibition reporter. inhibition, % at 38.7 µM; in the data active = inhibition mostly above about 28%, no sharp cut-off; inactive = mostly below about 43%; also: 0% is about no effect
Pf growth 96h = inhibits malaria parasite growth, 96 h. P. falciparum luciferase reporter growth, 96 h. Potency, µM (doses to about 28.7 µM), for the others: at the top dose activity change, negative = inhibition, hits mostly inhibitors. hit rate 6.9% among 320,000; also: potency is read from the fitted curve at half-maximal effect; % is scaled to controls: 0 for no effect and ±100 for the full control effect
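Plates of compound plus infected erythrocytes (2% hematocrit, 0.05% parasitemia final) incubate 96 hours, 37 C, 5% CO2. Detection reagent added; reduced luminescence from the parasites' luciferase reporter flags inhibition.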
NS1 inh = influenza NS1 inhibition; hit rate 0.4% among 270,000; Potency, µM (titrated, usually from 46.1 µM), for the others: at the top dose activity, positive = more growth; calls by dose curve; also: potency is read from the fitted curve at half-maximal effect; actives are rising curves; nearly all actives have a fitted effect of over 50% in size
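Read-out: OD600 growth recovery of NS1-expressing budding yeast. Cells grown overnight at 30C in -URA glucose medium, washed, resuspended and diluted 1:100 in 2% galactose assay medium, pH 6.0. Same strain lacking NS1 served as positive control.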
An asterisk follows results filed as active; i = inactive; u = inconclusive; x = not tested or not shown; [ ] = dose if it differs, or a comment. Shown are actives, neighbours in structure and some others; about 21% of the full set was active somewhere. Unless noted, calls follow the shape of the dose curve; as a rule, active = well fitted curve in the direction sought with a large enough effect; inconclusive = small, poorly fitted or top-dose-only effect, or another doubt; inactive = no such curve, though single readings can be large; an effect the other way counts as inactive or inconclusive.

SMILES | CHX counter | Pf growth 48h | Sm TGR block | Shiga toxin inh | Pf growth 96h | NS1 inh
CC1(C)CC(NC(=O)c2ccccc2)CC(C)(C)N1 | -3.7 | -3.2% | 8.8% | -7.0 | u | 17.8%
COc1ccc(NC2=C(Cl)C(=O)N(CCc3ccccc3)C2=O)cc1 | 26.0* | 65.7% | -2.8% | 53.0 | -16.7% | 10.0%
Cc1nn(-c2ccccc2)c(N)c1N=Nc1ccccc1 | 74.0* | 167.0% | 0.0% | 76.8* | 1.3% | -32.4%
Cc1cc(NC(=O)CSc2nccn2-c2cccc(C)c2C)no1 | -2.4 | u | -7.7% | 18.2 | 8.28µM* | x
CCCCCc1cc(=O)oc2c(C(CCN3CCCC(C)C3)c3ccc(OC)cc3)c(OC)cc(OC)c12 (centres undefined) | -7.1 | u | -4.8% | -2.3 | 3.29µM* | 4.4%
CC(C)C(=O)Nc1cc2c(cc1C(=O)c1ccccc1)OCCO2 | -2.2 | u | 10.9% | -9.9 | 1.31µM* | -3.7%
O=c1oc2ccccc2c(Nc2cc3ccccc3cc2O)c1[N+](=O)[O-] | 53.4* | 38.8% | -28.9% | 111.5* | 16.8% | -0.4%
CSc1cc2c(s1)c1cnn(Cc3ccccc3F)c(=O)c1n2C | -11.0 | x | x | -12.1 | x | x
CCOC(=O)C1CCN(c2c(C(=O)c3ccc(C)cc3)cnc3ccc(F)cc23)CC1 | x | x | 12.2% | x | x | x
O=C(N1CCOCC1)N1CCC(c2nc(-c3ccc(S(=O)(=O)N4CCOCC4)cc3)no2)CC1 | -0.2 | 2.2% | -35.5% | -10.5 | x | -13.7%
CCn1c2ccccc2c2cc(NC(=O)C(C)OC(=O)c3ccc(NC(=O)CC#N)cc3)ccc21 (centres undefined) | x | 11.7µM* | -9.0% | x | u | x
O=C(NC1CCCCC1)c1ccc(CSc2nc3cccnc3n2Cc2cccc(F)c2)cc1 | x | x | -1.1% | x | x | x
COC(=O)C1=C(C)NC(=O)NC1c1ccc2ccccc2c1 (centres undefined) | 1.8 | u | -13.9% | -5.0 | 10.4µM* | 5.4%
COC(=O)c1ccc(NC(=O)c2cc(S(=O)(=O)N3CCOCC3)cn2C)cc1 | x | x | 3.5% | x | x | x
Cc1ccc(S(=O)(=O)N(C)c2ccc(OC(C)C(=O)N(C)c3ccccc3)cc2)cc1 (centres undefined) | x | u | 2.3% | x | u | x
Cc1cc(C(=O)OCC(=O)NC2(C#N)CCCCC2)c(C)o1 | x | u | -22.8% | x | u | x
CN(C)c1ccc(/C=N/NC(=O)c2ccccc2)cc1 | 33.3* | 59.8% | x | 53.4* | 36.5% | -8.5%
COc1ccc2c(c1)c(=O)c(C(=O)c1ccccc1)cn2CC(=O)Nc1ccc2c(c1)OCO2 | x | x | -1.1% | x | x | x
CCc1cccc(CC)c1NC(=O)C1CC(=O)N(c2ccc3c(c2)OCCO3)C1 (centres undefined) | 13.0 | -7.6% | -5.4% | 24.6 | x | 6.3%
Cc1ccn2cc(CSc3ccccc3)nc2c1 | 47.1* | 175.0% | -0.9% | 111.2* | x | -21.6%
CCOC(=O)c1cn2nc(SCc3ccccc3)nc2nc1C | 39.2* | 24.5% | -2.4% | 52.0* | 9.6% | -31.8%
CC(=O)c1c(C)oc2ccc(N(C(=O)Oc3ccccc3)S(=O)(=O)c3ccc(Br)cc3)cc12 | x | x | -0.8% | x | x | x
CC(C)n1ncc2c(C(=O)NCc3cccnc3)cc(C3CC3)nc21 | x | u | -5.6% | x | u | x
COc1ccc(NC(=O)Cc2ccc(Cl)cc2)cc1S(=O)(=O)N1CCCCC1 | x | u | -8.2% | x | 10.4µM* | x
O=C1CCCC(=O)N1c1ccc(O)cc1 | -2.3 | 34.3% | -0.1%[57.1 µM] | -12.1 | 11.7µM* | 5.1%
SMILES | CHX counter | Pf growth 48h | Sm TGR block | Shiga toxin inh | Pf growth 96h | NS1 inh
O=C(/C=C/c1ccco1)OCC1CCCN2CCCCC12 (centres undefined) | 5.3 | 10.4% | u | -10.3 | 35.6% | 3.8%
CC(=C/C(=O)O)/C(=C/c1ccccc1)C(=O)O | -0.8 | 11.5% | -2.7% | 2.6 | 26.1% | -9.6%
O=C(CC1SCCNC1=O)Nc1cccc(Cl)c1 (centres undefined) | 16.6* | 36.8% | -17.8% | 38.9* | x | 3.6%
COCC(C)NC(=O)c1cc(-c2ccc(OC)c(OC)c2)on1 (centres undefined) | 8.1 | 19.4% | 3.5% | 17.6 | u | -1.9%
Cc1ccccc1CCNC(=O)c1ccc(Cn2c(=O)c3cccn3c3cccnc32)cc1 | x | x | 3.6% | x | x | x
Cc1cc(NCCN2CCOCC2)c2ccc3ccccc3c2n1 | 23.0* | u | -10.5%[57.1 µM] | 84.4* | 1.9% | -1.2%
COc1ccc(N2CCN(C(=O)CNC(=O)c3ccc4ccccc4c3)CC2)cc1 | x | u | -3.8% | x | -28.3% | x
Cc1occc1C(=O)N/N=C/C=C/c1ccccc1[N+](=O)[O-] | 41.8* | 18.6% | 0.5% | 30.0 | 1.2% | x
COC(=O)c1c([N+](=O)[O-])c(OC)c(OC)c(OC)c1[N+](=O)[O-] | -3.1 | 23.8% | -35.6% | 3.5 | -12.0% | x
Cc1ccc2[nH]c(C(F)(F)F)cc(=O)c2c1 | 14.4 | -8.1% | 9.8% | -1.0 | -4.9% | -7.0%
O=S(=O)(NCC1CN(S(=O)(=O)c2c(F)cccc2F)C1)c1ccc2c(c1)OCCO2 | 5.7 | -18.2% | -0.4% | -7.3 | 5.7% | x
CCN(CC)c1ccc(NC(=O)CN2CCN(CC(=O)Nc3ccc(F)cc3)CC2)cc1 | -3.2 | u | -30.1% | -16.6 | 2.62µM* | -1.2%
CC(=O)N1CCN(C(=O)c2ccc(C(=O)c3ccccc3)cc2)CC1 | 1.1 | 16.8% | 5.7% | -1.1 | 30.3% | -0.2%
Cc1ccccc1COC(=O)c1nn(-c2ccccc2)nc1N | 31.7* | -2.4% | -1.3% | 53.9* | u | x
Cc1cc2c(s1)c1cnn(Cc3ccccc3F)c(=O)c1n2Cc1ccccc1F | 14.8 | x | x | 6.7 | x | x
C/C(=N\OCC(=O)Nn1c(C)nc2ccccc2c1=O)c1ccccc1 | -4.9 | -13.8% | -25.0% | -10.5 | u | 2.3%
O=C(Nc1ccncc1)c1cccs1 | -3.2 | u | 6.0% | -7.9 | u | -0.1%
Cc1cccc(NC(=O)c2ccccn2)c1C | 32.3* | 81.7% | -9.3% | 77.2* | 120.9% | -5.7%
CC(OC(=O)c1cc(O)c2ccccc2c1O)C(=O)Nc1ccc(C(N)=O)cc1 (centres undefined) | x | u | 22.4µM* | x | 11.7µM* | x
Cc1cc(=O)oc2cc(NC(=O)c3cc4ccccc4o3)ccc12 | 20.3 | 99.9% | -1.7% | 80.3 | x | 3.6%
Cc1ccc(C)c(CSc2ccc3nnc(-c4ccccn4)n3n2)c1 | 1.1 | 13.1µM* | -4.2% | -20.2 | u | x
O=C(Nc1ccccc1)C1CC2CCCC(C1)C2=O (centres undefined) | 8.7 | 10.3% | 7.5% | -3.5 | 3.7µM* | -1.5%
CCOc1cccc2cc(-c3csc(NC(=O)CCC(=O)NCCCN4CCC(C)CC4)n3)c(=O)oc12 | 40.7* | 195.0% | -14.7% | 83.4* | 37.2% | x
COc1cc(/C=C2/SC(=O)NC2=O)ccc1OC(=O)c1ccco1 | -2.8 | 0.8% | 0.8% | -5.0 | u | 4.2%
